From PubChem BioAssay
SMN2 splice up: qHTS Assay for Enhancers of SMN2 Splice Variant Expression; HEK293 SMN2-luciferase splicing reporter, luminescence, 30-36 h; Potency, µM (titrated, usually from 46.1 µM), usual class: activators; 2.8% of 210,000 active; AID 1458, 2008; also: nearly all actives have a fitted effect of over 55% in size
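HEK293 cells carry an SMN2 minigene-luciferase reporter in which exon 7 inclusion puts luciferase in frame. Cells were seeded at 2000 cells/well, attached for 10-12 hours, then exposed to compounds for 30-36 hours at 37C before ONE-Glo luminescence.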
Rab9 promoter act: qHTS Assay for Rab9 Promoter Activators. Huh7 Rab9 promoter-luciferase reporter, luminescence, 24 h. Potency, µM (doses to about 9.22 µM), actives largely listed as activators. 2.8% of 320,000 active; also: nearly all actives have a fitted effect of over 60% in size
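Huh7 cells stably carrying Rab9 promoter–luciferase reporter, plated 1500 cells/well, compound added after 2 h and incubated 24 h at 37 °C; luciferase luminescence then read after 10 min with detection reagent.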
ELG1 repair inh: qHTS screen for small molecules that inhibit ELG1-dependent DNA repair in human embryonic kidney (HEK293T) cells expressing luciferase-tagged ELG1 | Potency, µM (titrated, usually from 46.1 µM), most hits filed as inhibitors | 2.3% of 330,000 active | HEK293T ELG1-luciferase reporter, luminescence, 16 h; DNA damage induced by 5-fluorouridine; also: nearly all actives have a fitted effect of over 55% in size
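In this reporter screen, reduction of luminescence relative to DMSO vehicle indicated activity. Compounds and 5-fluorouridine were added together to 2,000 cells per well, incubated for 16 hr at 37 °C, then developed with ONE-Glo.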
NPC1 promoter act: qHTS Assay for NPC1 Promoter Activators. Huh7 NPC1 promoter luciferase reporter, 24 h. 2.4% of 320,000 active. AID 485313, 2010. Potency, µM (series often up to 9.22 µM), hits mostly activators; also: nearly all actives have a fitted effect of over 60% in size
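Luminescence read-out of NPC1 promoter-driven luciferase in stably transfected Huh7 cells; compounds delivered in DMSO and left 24 h at 37C, 5% CO2, qHTS titration format.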
FLuc modulator: qHTS profiling assay for firefly luciferase inhibitor/activator using purifed enzyme and Km concentrations of substrates (counterscreen for miR-21 project); Luciferin 4-monooxygenase (Photinus pyralis), P08659; purified FLuc, Km substrates, luminescence inhibition; Potency, µM (series often up to 57.5 µM), hits mostly inhibitors; 6.9% of 360,000 active; also: nearly all actives have a fitted effect of over 55% in size
Target sequence (P08659 whole entry, looked up): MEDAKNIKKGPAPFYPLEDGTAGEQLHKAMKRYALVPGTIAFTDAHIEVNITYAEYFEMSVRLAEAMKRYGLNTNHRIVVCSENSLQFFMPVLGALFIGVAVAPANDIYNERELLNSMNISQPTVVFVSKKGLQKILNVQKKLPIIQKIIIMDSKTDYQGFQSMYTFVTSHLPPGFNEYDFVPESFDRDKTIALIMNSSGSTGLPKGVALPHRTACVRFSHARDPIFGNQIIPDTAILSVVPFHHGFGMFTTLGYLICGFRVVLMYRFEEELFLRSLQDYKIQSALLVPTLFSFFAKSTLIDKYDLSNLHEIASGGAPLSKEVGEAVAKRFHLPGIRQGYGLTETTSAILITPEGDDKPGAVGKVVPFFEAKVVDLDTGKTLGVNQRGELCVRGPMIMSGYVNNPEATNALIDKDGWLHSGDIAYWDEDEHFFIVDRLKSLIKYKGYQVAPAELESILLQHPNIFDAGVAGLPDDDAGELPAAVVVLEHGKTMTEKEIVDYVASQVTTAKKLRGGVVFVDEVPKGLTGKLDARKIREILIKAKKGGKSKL
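Purified P. pyralis luciferase, 10 nM final, with Km-level 10 uM D-luciferin and 10 uM ATP in 50 mM Tris acetate pH 7.5, 10 mM Mg acetate, 0.01% Tween-20, 0.05% BSA; 6-point qHTS titration about 60 µM downward; luminescence read.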
ELG1 genotox: qHTS screen for small molecules that induce genotoxicity in human embryonic kidney (HEK293T) cells expressing luciferase-tagged ELG1. Potency, µM (series often up to 46 µM), most hits filed as activators. HEK293T ELG1-luciferase reporter, luminescence, 16 h. 1.3% of 330,000 active; also: nearly all actives have a fitted effect of over 60% in size
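Step 1: seed 2,000 HEK293T ELG1-luciferase cells per well. Step 2: add compound or DMSO, incubate 16 hr at 37 °C. Step 3: ONE-Glo, 30 min at room temperature, read luminescence.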
Each line names hits and unclear results; the compound was inactive in the other large screens. In the library only some 9.3% were active in any assay of this set; here they are far more common. Calls follow the shape of the dose curve; as a rule, active = well fitted curve in the direction sought with a large enough effect; inconclusive = small, poorly fitted or top-dose-only effect, or another doubt; inactive = no such curve, though single readings can be large; an effect the other way counts as inactive or inconclusive.

COc1ccc(CC(=O)N/N=C/c2ccc(-c3cccc(C(=O)O)c3)o2)cc1OC	FLuc modulator inconclusive (no result: SMN2 splice up)
COC(=O)C1=C(C)NC(=O)/C1=C\c1cc(C)n(-c2ccccc2)c1C	Rab9 promoter act inconclusive, FLuc modulator 11µM
Cc1ccc(-c2nn(-c3ccccc3)cc2C=C2C(=O)CC(C)(C)CC2=O)cc1	FLuc modulator 23.9µM
Cc1nn(-c2ccccc2)c2c1N(CC(=O)N1CCN(c3cccc(Cl)c3)CC1)C(=O)CS2	none (no result: SMN2 splice up, Rab9 promoter act, ELG1 repair inh, NPC1 promoter act, ELG1 genotox)
Cc1c(/C=N\NC(=O)C2COc3ccccc3O2)c2ccccc2n1C (configuration not stated)	FLuc modulator inconclusive
Cc1ccc(N2CCN(C(=O)Cn3ncc4c([nH]c5ccc(C)cc54)c3=O)CC2)c(C)c1	none (no result: SMN2 splice up, Rab9 promoter act, ELG1 repair inh, NPC1 promoter act, ELG1 genotox)
COc1ccc2nc(NC(=O)CCNC(=O)c3ccco3)sc2c1	Rab9 promoter act 3.2µM, ELG1 repair inh inconclusive, NPC1 promoter act 3.2µM, FLuc modulator 12µM, ELG1 genotox inconclusive (no result: SMN2 splice up)
Cc1cc(Cl)ccc1NC(=O)CN1C(=O)COc2ccc(S(=O)(=O)Nc3ccccc3)cc21	none (no result: SMN2 splice up, Rab9 promoter act, ELG1 repair inh, NPC1 promoter act, ELG1 genotox)
C=CCN(c1ccc(Cl)cc1)S(=O)(=O)c1cccc(C(=O)O)c1	FLuc modulator inconclusive
COc1cccc(NC(=O)CN(C)CC(=O)Nc2cccc(C(F)(F)F)c2)c1	none (no result: SMN2 splice up)
Cc1cccc2sc(NC(=O)c3ccc(OCC4CCCO4)cc3)nc12 (configuration not stated)	FLuc modulator 10.7µM
COc1ccc(CC(=O)Nc2sc3c(c2C(N)=O)CCCC3)cc1	ELG1 repair inh inconclusive (no result: SMN2 splice up)
Cc1c(C(=O)Nc2ccccn2)oc2ccccc12	SMN2 splice up 25µM, Rab9 promoter act inconclusive, ELG1 repair inh inconclusive, NPC1 promoter act inconclusive, FLuc modulator 4.3µM, ELG1 genotox inconclusive
Cc1nc(NC(=O)c2cccs2)ccc1Br	SMN2 splice up 11µM, Rab9 promoter act 3.5µM, ELG1 repair inh inconclusive, NPC1 promoter act 3.5µM, FLuc modulator 6µM, ELG1 genotox inconclusive
Cc1c(-c2ccc(OCc3ccccc3)cc2)nc2ccccc2c1C(=O)O	ELG1 repair inh inconclusive, FLuc modulator 21µM (no result: SMN2 splice up)
O=c1sc(N2CCN(c3ccccc3F)CC2)nc2ccsc12	SMN2 splice up 13µM, Rab9 promoter act 0.79µM, ELG1 repair inh inconclusive, NPC1 promoter act 1.4µM, FLuc modulator 2.7µM, ELG1 genotox 7.3µM
CCC(CC)NC(=O)COC(=O)CCC(=O)c1ccc(Cl)cc1	none
C=CCNC(=O)C1CCN(c2nc(C)cc(-c3ccccc3)n2)CC1	SMN2 splice up 8.9µM, Rab9 promoter act 3.5µM, ELG1 repair inh inconclusive, NPC1 promoter act 3.5µM, FLuc modulator 19µM, ELG1 genotox inconclusive
C/C(=N\O)c1ccco1	ELG1 repair inh inconclusive (no result: SMN2 splice up)
COc1ccc(/C=C/C(=O)NC2CC3CCC2C3)cc1 (configuration not stated)	ELG1 repair inh inconclusive, FLuc modulator 17µM, ELG1 genotox inconclusive (no result: SMN2 splice up)
CC(=O)/C(C#N)=C1\NC(=O)C(Cc2ccc(C)c(C)c2)S1 (configuration not stated)	SMN2 splice up inconclusive, ELG1 repair inh inconclusive, FLuc modulator 21µM
Cc1ccc(-c2cc(C(=O)Nc3cnn(C(C)C)c3)no2)cc1	ELG1 repair inh inconclusive, FLuc modulator inconclusive (no result: SMN2 splice up)
Cc1oc(-c2ccccc2)cc1C(=O)Nc1cccc(/C=C\C(=O)O)c1	FLuc modulator 15.1µM (no result: SMN2 splice up)
COc1ccc(-n2c(SCC(=O)Nc3nc(C)cs3)nnc2-c2ccoc2C)cc1	ELG1 repair inh 23.1µM
CC1CCCC(NC(=O)C2CCN(S(=O)(=O)c3cnc[nH]3)CC2)C1C (configuration not stated)	none (no result: SMN2 splice up)
c1ccc(N2CCN(c3ncnc4sc5c(c34)CCC5)CC2)cc1	ELG1 repair inh 16µM
Cc1c(C(=O)NCCc2ccc3c(c2)OCCO3)oc2ccccc12	FLuc modulator 19µM
COc1cccc(-n2c(SCC(=O)Nc3nccs3)nnc2-c2ccoc2C)c1	ELG1 repair inh inconclusive
O=C(CCn1cnc2ccccc2c1=O)Nc1nc(-c2ccc(Br)cc2)cs1	none
COC(=O)[C@@H]1Cc2c([nH]c3ccccc23)C(C)N1C(=O)c1ccccc1 (some centres not stated)	ELG1 repair inh 12µM (no result: SMN2 splice up)
O=C(NCCc1ccc2c(c1)OCCO2)c1ccccc1F	ELG1 repair inh inconclusive, NPC1 promoter act inconclusive, FLuc modulator inconclusive
Cc1ccc(NC(=O)O/N=C/c2ccc(N(C)C)cc2)cc1	ELG1 repair inh inconclusive, NPC1 promoter act inconclusive, FLuc modulator 12µM (no result: SMN2 splice up)
Cn1c(CNc2ccc(Cl)cc2)nc2ccccc21	SMN2 splice up 7.1µM, Rab9 promoter act inconclusive, ELG1 repair inh inconclusive, NPC1 promoter act 4.5µM, FLuc modulator 6.7µM, ELG1 genotox 4.6µM
O=c1c2c3c(sc2ncn1/N=C/c1ccco1)CCCC3	SMN2 splice up inconclusive
C#CC(C)(C)NS(=O)(=O)c1cc(-c2nnc(Nc3ccc(C)cc3)c3ccccc23)ccc1C	FLuc modulator 2.69µM (no result: Rab9 promoter act, ELG1 repair inh, NPC1 promoter act, ELG1 genotox)
CN(Cc1nccn1C)C(=O)c1ccc2nc(Cc3ccccc3F)oc2c1	Rab9 promoter act inconclusive, ELG1 repair inh inconclusive, FLuc modulator 13µM, ELG1 genotox inconclusive (no result: SMN2 splice up)
O=[N+]([O-])c1ccc(CSc2nc3ccccc3o2)cc1	SMN2 splice up 7.9µM, Rab9 promoter act 0.89µM, ELG1 repair inh inconclusive, NPC1 promoter act 0.63µM, FLuc modulator 2.4µM, ELG1 genotox inconclusive
Fc1ccccc1COc1ccc(Br)cc1CNCc1ccncc1	ELG1 repair inh inconclusive
COc1cc(NC(=S)N2CCCC(CO)C2)cc(OC)c1 (configuration not stated)	FLuc modulator inconclusive
COC(=O)c1ccc(CSc2nnc3c(n2)[nH]c2ccccc23)cc1	none (no result: SMN2 splice up)
CCCn1c(NC(=O)CCNC(=O)c2ccccc2Cl)nc2ccccc21	ELG1 repair inh 21µM (no result: SMN2 splice up)
Cc1c(-c2cccc(NC(=O)Nc3ccc(Cl)cc3)c2)nc2ncccn12	FLuc modulator 11µM (no result: SMN2 splice up, Rab9 promoter act, ELG1 repair inh, NPC1 promoter act, ELG1 genotox)
Cc1cccc(C(=O)Nc2ccc3c(c2)ncn3C)c1	Rab9 promoter act 1.26µM, ELG1 repair inh inconclusive, NPC1 promoter act 1.58µM, FLuc modulator 9.53µM, ELG1 genotox inconclusive (no result: SMN2 splice up)
NC(Cc1cnc[nH]1)C(=O)Nc1ccc2ccccc2c1 (configuration not stated)	SMN2 splice up 13µM (no result: Rab9 promoter act, ELG1 repair inh, NPC1 promoter act, FLuc modulator, ELG1 genotox)
O=C(c1ccc(Br)o1)N1CCc2ccccc21	Rab9 promoter act 2.5µM, ELG1 repair inh inconclusive, NPC1 promoter act 2.2µM, FLuc modulator 4.8µM, ELG1 genotox inconclusive (no result: SMN2 splice up)
